From the OligoGym collection

target: KCNMB2; assay: pooled miR-30 sensor sort-seq; sequence = guide strand; conditions: shRNA
Further: reference of the scale not given here.

Sequence | sensor-assay potency score (higher = more potent)
TGTTAGGATAACACTCTTCTGG | -0.415
TAGGGAACTCATAACAGACTGC | -0.389
TTGATTTTTATTGTCTCTTCTG | -0.466
TTATTGTCTCTTCTGTGTGGTA | -0.319
TTCCATGACAACATTCACCAGG | -0.0986
TTTGTTAGGATAACACTCTTCT | 0.649
TTTTGTTAGGATAACACTCTTC | -0.026
TTAGGATAACACTCTTCTGGTT | -1.15
TAGGATAACACTCTTCTGGTTT | 0.203
TTTTATTGTCTCTTCTGTGTGG | 0.163
TAACACTCTTCTGGTTTCCTTC | -0.332
TTTATTGTCTCTTCTGTGTGGT | 0.74

target: KCNN2; assay: as above; conditions: shRNA

Sequence | sensor-assay potency score (higher = more potent)
TTCTTAATTGATGAATAGCTTG | -1.14
TTAGACACCACGATCTCGGGGG | 1.02
ATGAACAACTGTATTTCCCTGG | 0.818
TACTTTTGCATGATCTATCTTT | -0.0765
TTACACTTCTTAATTGATGAAT | -0.837
TTGATGAATAGCTTGCAGGAAT | -0.859
TTGTCGTAGCTCTCCATCTGAG | -1.04
TAATTGATGAATAGCTTGCAGG | -0.772
TTAATTGATGAATAGCTTGCAG | 0.193
ATTGATATCAACCACATCGCTC | -0.533
TAGCTTGCAGGAATTTTCGTTG | -0.466
TTCTCGAAGTCTTCACTCCTTT | -0.431
